# According to publication PMC11006913:
# What was measured:
# Assay in all cases: PBM; 200 nM protein, PBS
# Settings in all cases: dsDNA, one strand shown
# [1] = target: PROP1 (Homo sapiens, UniProt O75360 56-141)
# [2] = target: PROP1 (Homo sapiens, UniProt O75360 56-141, R99H)
# [3] = target: PROP1 (Homo sapiens, UniProt O75360 56-141, F88S)
# [4] = target: VAX1 (Homo sapiens, UniProt Q5SQQ9 86-172)
# [5] = target: HESX1 (Homo sapiens, UniProt Q9UBX0 95-180, R109Q)
# HESX1, sequence (Q9UBX0 95-180 R109Q): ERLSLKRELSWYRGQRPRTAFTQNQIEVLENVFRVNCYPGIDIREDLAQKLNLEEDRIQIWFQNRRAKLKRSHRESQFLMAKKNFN
# PROP1 (Homo sapiens, UniProt O75360 56-141, R99H), sequence (O75360 56-141 R99H): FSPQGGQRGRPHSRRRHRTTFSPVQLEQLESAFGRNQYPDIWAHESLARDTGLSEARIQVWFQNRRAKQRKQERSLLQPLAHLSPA
# PROP1 (Homo sapiens, UniProt O75360 56-141), sequence (O75360 56-141): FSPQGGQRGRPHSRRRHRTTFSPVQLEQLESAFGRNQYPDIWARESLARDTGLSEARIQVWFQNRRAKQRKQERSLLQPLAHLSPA
# PROP1 (Homo sapiens, UniProt O75360 56-141, F88S), sequence (O75360 56-141 F88S): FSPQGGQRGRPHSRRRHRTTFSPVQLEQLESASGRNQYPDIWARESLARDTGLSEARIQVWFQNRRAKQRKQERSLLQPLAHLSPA
# VAX1, sequence (Q5SQQ9 86-172): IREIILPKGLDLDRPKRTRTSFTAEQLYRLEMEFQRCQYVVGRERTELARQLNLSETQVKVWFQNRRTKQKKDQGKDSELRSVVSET
Sequence,binding signal [1],binding signal [2],binding signal [3],binding signal [4],binding signal [5]
CCAGGGTC,"6.75 upbm affinity estimate (log intensity, higher = more binding, comparable within an allelic series)","6.85 upbm affinity estimate (log intensity, higher = more binding, comparable within an allelic series)","6.62 upbm affinity estimate (log intensity, higher = more binding, comparable within an allelic series)",,
AAGGGAGT,"6.58 upbm affinity estimate (log intensity, higher = more binding, comparable within an allelic series)","6.7 upbm affinity estimate (log intensity, higher = more binding, comparable within an allelic series)","6.82 upbm affinity estimate (log intensity, higher = more binding, comparable within an allelic series)",,
GCAAATAA,"9 upbm affinity estimate (log intensity, higher = more binding, comparable within an allelic series)","8.48 upbm affinity estimate (log intensity, higher = more binding, comparable within an allelic series)","7.34 upbm affinity estimate (log intensity, higher = more binding, comparable within an allelic series)",,
CCGCACCC,"6.68 upbm affinity estimate (log intensity, higher = more binding, comparable within an allelic series)","6.9 upbm affinity estimate (log intensity, higher = more binding, comparable within an allelic series)","6.69 upbm affinity estimate (log intensity, higher = more binding, comparable within an allelic series)",,
GTGCGCCA,"6.79 upbm affinity estimate (log intensity, higher = more binding, comparable within an allelic series)","6.83 upbm affinity estimate (log intensity, higher = more binding, comparable within an allelic series)","6.75 upbm affinity estimate (log intensity, higher = more binding, comparable within an allelic series)",,
TGATTACA,"9.42 upbm affinity estimate (log intensity, higher = more binding, comparable within an allelic series)","8.57 upbm affinity estimate (log intensity, higher = more binding, comparable within an allelic series)","7.5 upbm affinity estimate (log intensity, higher = more binding, comparable within an allelic series)",,
ATTATGGG,"9.26 upbm affinity estimate (log intensity, higher = more binding, comparable within an allelic series)","8.87 upbm affinity estimate (log intensity, higher = more binding, comparable within an allelic series)","7.21 upbm affinity estimate (log intensity, higher = more binding, comparable within an allelic series)",,
TCCAATCA,"8.66 upbm affinity estimate (log intensity, higher = more binding, comparable within an allelic series)","8.18 upbm affinity estimate (log intensity, higher = more binding, comparable within an allelic series)","7.02 upbm affinity estimate (log intensity, higher = more binding, comparable within an allelic series)",,
CCGATGGC,"6.65 upbm affinity estimate (log intensity, higher = more binding, comparable within an allelic series)","6.61 upbm affinity estimate (log intensity, higher = more binding, comparable within an allelic series)","6.61 upbm affinity estimate (log intensity, higher = more binding, comparable within an allelic series)",,
CTCAGCGC,"6.82 upbm affinity estimate (log intensity, higher = more binding, comparable within an allelic series)","6.86 upbm affinity estimate (log intensity, higher = more binding, comparable within an allelic series)","6.88 upbm affinity estimate (log intensity, higher = more binding, comparable within an allelic series)",,
AAAAATTT,"8.27 upbm affinity estimate (log intensity, higher = more binding, comparable within an allelic series)","7.95 upbm affinity estimate (log intensity, higher = more binding, comparable within an allelic series)","7.46 upbm affinity estimate (log intensity, higher = more binding, comparable within an allelic series)",,
CCCGCGCA,"6.78 upbm affinity estimate (log intensity, higher = more binding, comparable within an allelic series)","6.9 upbm affinity estimate (log intensity, higher = more binding, comparable within an allelic series)","6.76 upbm affinity estimate (log intensity, higher = more binding, comparable within an allelic series)",,
CGGCTCCA,"6.66 upbm affinity estimate (log intensity, higher = more binding, comparable within an allelic series)","6.76 upbm affinity estimate (log intensity, higher = more binding, comparable within an allelic series)","6.74 upbm affinity estimate (log intensity, higher = more binding, comparable within an allelic series)",,
CACGACGA,"6.69 upbm affinity estimate (log intensity, higher = more binding, comparable within an allelic series)","6.8 upbm affinity estimate (log intensity, higher = more binding, comparable within an allelic series)","6.95 upbm affinity estimate (log intensity, higher = more binding, comparable within an allelic series)",,
GCTCCTCC,"6.62 upbm affinity estimate (log intensity, higher = more binding, comparable within an allelic series)","6.55 upbm affinity estimate (log intensity, higher = more binding, comparable within an allelic series)","6.45 upbm affinity estimate (log intensity, higher = more binding, comparable within an allelic series)",,
AACTAAGC,,,,"9.21 upbm affinity estimate (log intensity, higher = more binding, comparable within an allelic series)",
GGGTCGGA,"6.69 upbm affinity estimate (log intensity, higher = more binding, comparable within an allelic series)","6.78 upbm affinity estimate (log intensity, higher = more binding, comparable within an allelic series)","6.58 upbm affinity estimate (log intensity, higher = more binding, comparable within an allelic series)",,
CGCGTCCC,"6.69 upbm affinity estimate (log intensity, higher = more binding, comparable within an allelic series)","6.77 upbm affinity estimate (log intensity, higher = more binding, comparable within an allelic series)","6.52 upbm affinity estimate (log intensity, higher = more binding, comparable within an allelic series)",,
AATGGGGC,"8.17 upbm affinity estimate (log intensity, higher = more binding, comparable within an allelic series)",,"7.05 upbm affinity estimate (log intensity, higher = more binding, comparable within an allelic series)",,
CCTTCGGC,"6.66 upbm affinity estimate (log intensity, higher = more binding, comparable within an allelic series)","6.64 upbm affinity estimate (log intensity, higher = more binding, comparable within an allelic series)","6.53 upbm affinity estimate (log intensity, higher = more binding, comparable within an allelic series)",,
AACTATAT,"8.71 upbm affinity estimate (log intensity, higher = more binding, comparable within an allelic series)",,"7.61 upbm affinity estimate (log intensity, higher = more binding, comparable within an allelic series)",,
ATGACCAA,"8.15 upbm affinity estimate (log intensity, higher = more binding, comparable within an allelic series)",,"7.17 upbm affinity estimate (log intensity, higher = more binding, comparable within an allelic series)",,
TACCCTAA,"8.09 upbm affinity estimate (log intensity, higher = more binding, comparable within an allelic series)",,"7.04 upbm affinity estimate (log intensity, higher = more binding, comparable within an allelic series)",,
CCCGGGAA,"6.78 upbm affinity estimate (log intensity, higher = more binding, comparable within an allelic series)","6.79 upbm affinity estimate (log intensity, higher = more binding, comparable within an allelic series)","6.66 upbm affinity estimate (log intensity, higher = more binding, comparable within an allelic series)",,
AGGCCAGG,"6.77 upbm affinity estimate (log intensity, higher = more binding, comparable within an allelic series)","6.97 upbm affinity estimate (log intensity, higher = more binding, comparable within an allelic series)","6.49 upbm affinity estimate (log intensity, higher = more binding, comparable within an allelic series)",,
GCTCGGAC,"6.55 upbm affinity estimate (log intensity, higher = more binding, comparable within an allelic series)","6.66 upbm affinity estimate (log intensity, higher = more binding, comparable within an allelic series)","6.68 upbm affinity estimate (log intensity, higher = more binding, comparable within an allelic series)",,

Sequence,binding signal [1],binding signal [2],binding signal [3],binding signal [4],binding signal [5]
CGATGCCC,"6.76 upbm affinity estimate (log intensity, higher = more binding, comparable within an allelic series)","6.86 upbm affinity estimate (log intensity, higher = more binding, comparable within an allelic series)","6.71 upbm affinity estimate (log intensity, higher = more binding, comparable within an allelic series)",,
AACTAAAT,"9.34 upbm affinity estimate (log intensity, higher = more binding, comparable within an allelic series)","8.6 upbm affinity estimate (log intensity, higher = more binding, comparable within an allelic series)","7.5 upbm affinity estimate (log intensity, higher = more binding, comparable within an allelic series)",,
GACATTAC,"8.23 upbm affinity estimate (log intensity, higher = more binding, comparable within an allelic series)","7.84 upbm affinity estimate (log intensity, higher = more binding, comparable within an allelic series)","7.27 upbm affinity estimate (log intensity, higher = more binding, comparable within an allelic series)",,
CCGAGTTA,"8.19 upbm affinity estimate (log intensity, higher = more binding, comparable within an allelic series)",,"7.14 upbm affinity estimate (log intensity, higher = more binding, comparable within an allelic series)",,
CTCTGGAA,"6.65 upbm affinity estimate (log intensity, higher = more binding, comparable within an allelic series)","6.87 upbm affinity estimate (log intensity, higher = more binding, comparable within an allelic series)","6.91 upbm affinity estimate (log intensity, higher = more binding, comparable within an allelic series)",,
GGAGCAGA,"6.75 upbm affinity estimate (log intensity, higher = more binding, comparable within an allelic series)","6.89 upbm affinity estimate (log intensity, higher = more binding, comparable within an allelic series)","6.82 upbm affinity estimate (log intensity, higher = more binding, comparable within an allelic series)",,
GCCTGCGA,"6.74 upbm affinity estimate (log intensity, higher = more binding, comparable within an allelic series)","6.64 upbm affinity estimate (log intensity, higher = more binding, comparable within an allelic series)","6.59 upbm affinity estimate (log intensity, higher = more binding, comparable within an allelic series)",,
GATAGTTA,"8.6 upbm affinity estimate (log intensity, higher = more binding, comparable within an allelic series)","8.09 upbm affinity estimate (log intensity, higher = more binding, comparable within an allelic series)","7.39 upbm affinity estimate (log intensity, higher = more binding, comparable within an allelic series)",,
GGATGCAC,"6.71 upbm affinity estimate (log intensity, higher = more binding, comparable within an allelic series)","6.74 upbm affinity estimate (log intensity, higher = more binding, comparable within an allelic series)","6.83 upbm affinity estimate (log intensity, higher = more binding, comparable within an allelic series)",,
CCTGTTAC,"7.8 upbm affinity estimate (log intensity, higher = more binding, comparable within an allelic series)",,"7.11 upbm affinity estimate (log intensity, higher = more binding, comparable within an allelic series)",,
AGGGCCGC,"6.72 upbm affinity estimate (log intensity, higher = more binding, comparable within an allelic series)","6.82 upbm affinity estimate (log intensity, higher = more binding, comparable within an allelic series)","6.5 upbm affinity estimate (log intensity, higher = more binding, comparable within an allelic series)",,
CGCGGTCC,"6.77 upbm affinity estimate (log intensity, higher = more binding, comparable within an allelic series)","6.82 upbm affinity estimate (log intensity, higher = more binding, comparable within an allelic series)","6.49 upbm affinity estimate (log intensity, higher = more binding, comparable within an allelic series)",,
AATCACAT,"9.48 upbm affinity estimate (log intensity, higher = more binding, comparable within an allelic series)",,"7.46 upbm affinity estimate (log intensity, higher = more binding, comparable within an allelic series)",,
ATATTTGC,"8.36 upbm affinity estimate (log intensity, higher = more binding, comparable within an allelic series)","7.99 upbm affinity estimate (log intensity, higher = more binding, comparable within an allelic series)","7.34 upbm affinity estimate (log intensity, higher = more binding, comparable within an allelic series)",,
AAGTTAAG,"7.89 upbm affinity estimate (log intensity, higher = more binding, comparable within an allelic series)",,"7.07 upbm affinity estimate (log intensity, higher = more binding, comparable within an allelic series)",,
AAATCATG,"8.42 upbm affinity estimate (log intensity, higher = more binding, comparable within an allelic series)",,"7.26 upbm affinity estimate (log intensity, higher = more binding, comparable within an allelic series)",,
AATCTATA,"8.79 upbm affinity estimate (log intensity, higher = more binding, comparable within an allelic series)","8.14 upbm affinity estimate (log intensity, higher = more binding, comparable within an allelic series)","7.56 upbm affinity estimate (log intensity, higher = more binding, comparable within an allelic series)",,
ATCAACGG,,,,"9.55 upbm affinity estimate (log intensity, higher = more binding, comparable within an allelic series)",
ATCACTAA,"8.89 upbm affinity estimate (log intensity, higher = more binding, comparable within an allelic series)","8.2 upbm affinity estimate (log intensity, higher = more binding, comparable within an allelic series)","7.19 upbm affinity estimate (log intensity, higher = more binding, comparable within an allelic series)",,
CCGGGCTA,"6.87 upbm affinity estimate (log intensity, higher = more binding, comparable within an allelic series)","6.89 upbm affinity estimate (log intensity, higher = more binding, comparable within an allelic series)","6.52 upbm affinity estimate (log intensity, higher = more binding, comparable within an allelic series)",,
AGACCGTC,"6.82 upbm affinity estimate (log intensity, higher = more binding, comparable within an allelic series)","6.83 upbm affinity estimate (log intensity, higher = more binding, comparable within an allelic series)","6.81 upbm affinity estimate (log intensity, higher = more binding, comparable within an allelic series)",,
ACCGAGAG,"6.71 upbm affinity estimate (log intensity, higher = more binding, comparable within an allelic series)","6.74 upbm affinity estimate (log intensity, higher = more binding, comparable within an allelic series)","6.73 upbm affinity estimate (log intensity, higher = more binding, comparable within an allelic series)",,
ATCTTAAC,"8.34 upbm affinity estimate (log intensity, higher = more binding, comparable within an allelic series)","7.85 upbm affinity estimate (log intensity, higher = more binding, comparable within an allelic series)","7.45 upbm affinity estimate (log intensity, higher = more binding, comparable within an allelic series)",,
GGTAAATA,"8.63 upbm affinity estimate (log intensity, higher = more binding, comparable within an allelic series)","8.23 upbm affinity estimate (log intensity, higher = more binding, comparable within an allelic series)","7.4 upbm affinity estimate (log intensity, higher = more binding, comparable within an allelic series)",,
GTCTCGAA,"6.78 upbm affinity estimate (log intensity, higher = more binding, comparable within an allelic series)","6.8 upbm affinity estimate (log intensity, higher = more binding, comparable within an allelic series)","7.1 upbm affinity estimate (log intensity, higher = more binding, comparable within an allelic series)",,
AATCAATT,,,,,"8.86 upbm affinity estimate (log intensity, higher = more binding, comparable within an allelic series)"
